Experimental findings from the supplement of paper PMC6607015 are described below.

What all share (conditions): compound concentration in added solution (µM; 5 µl added to 20 µl cells): 10; 18 h
Assay [1] concerns A431. Put plainly: LBPA endosome anti-LBPA integrated intensity (sum per cell), Z-score; higher = more LBPA staining. In short, it runs like this: (§1)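 The data are Z-scores, normalised in AcuityXpress, of integrated LBPA or filipin intensity in each cell, either whole-cell or restricted to LBPA endosomes. HeLa MZ or A431 cells, 3,500 per well in 20 µl, were seeded onto 5 µl of 10 µM compound solution in duplicate 384-well plates and incubated 18 h. Fixed cells were stained and imaged, with intensities extracted by MetaXpress segmentation.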

Assay [2] concerns HeLa MZ. The assay is described as above. In short, it runs like this:
as §1

For assay [3], the system named is A431. The experiment in a line: whole-cell filipin (free cholesterol) integrated intensity, Z-score; higher = more cholesterol staining. In short, it runs like this: as §1
Assay [4] concerns HeLa MZ. Described as above. In short, it runs like this:
as §1

Assay [5] concerns A431. The experiment in a line: filipin (cholesterol) integrated intensity within LBPA endosomes, Z-score; higher = more cholesterol in LBPA endosomes. An outline of the steps: as §1
The test system of assay [6] is HeLa MZ. The assay is described as above. An outline of the steps: as §1

The structures appear in SMILES notation. Structures can show the parent of a compound that is named as a salt.

For `CCN1CCCC1CNC(=O)c1cc(S(=O)(=O)CC)c(N)cc1OC` (configuration not stated) [Amisulpride], the “LBPA endosome anti-LBPA integrated intensity (z-score)” value with A431 [1] is -0.554; in the assay with HeLa MZ [2], -0.244. The “whole-cell filipin (z-score)” value with A431 [3] was -0.77; with HeLa MZ [4], -0.754. The “filipin (z-score)” value with A431 [5] is -0.543; in the assay on HeLa MZ [6], -0.453.

`Cc1ccc(Cl)c(Nc2ccccc2C(=O)O)c1Cl` [Meclofenamic acid sodium salt monohydrate]: the “LBPA endosome anti-LBPA integrated intensity (z-score)” value was -0.528 in the assay on A431 [1] and -0.676 with HeLa MZ [2]. In addition, the “whole-cell filipin (z-score)” value was -0.856 with A431 [3] and -0.416 with HeLa MZ [4]. The “filipin (z-score)” value in the assay with A431 [5] is -0.531; in the assay on HeLa MZ [6], -0.606.

With `OC[C@H]1O[C@@H](Oc2ccc(O)cc2)[C@H](O)[C@@H](O)[C@@H]1O` [Arbutin], the “LBPA endosome anti-LBPA integrated intensity (z-score)” value was -0.459 with A431 [1] and 0.327 in the assay with HeLa MZ [2]. The entries for the “whole-cell filipin (z-score)” value in the assay with A431 [3] and in the assay with HeLa MZ [4] were -0.0729 and -0.0721, respectively. Also, the “filipin (z-score)” value with A431 [5] is -0.436; in the assay on HeLa MZ [6], -0.605.

Take `CC(C)c1c(C(=O)Nc2ccccc2)c(-c2ccccc2)c(-c2ccc(F)cc2)n1CC[C@@H](O)C[C@@H](O)CC(=O)O` [Atorvastatin]: the entries for the “LBPA endosome anti-LBPA integrated intensity (z-score)” value in the assay on A431 [1] and in the assay on HeLa MZ [2] were -0.737 and -0.992, respectively. Further, the “whole-cell filipin (z-score)” value in the assay on A431 [3] is -0.0189; in the assay with HeLa MZ [4] it was -0.402. In addition, the “filipin (z-score)” value was -0.543 with A431 [5] and -0.45 in the assay on HeLa MZ [6].

Regarding `CNCCc1ccccn1` [Betahistine mesylate], the entries for the “LBPA endosome anti-LBPA integrated intensity (z-score)” value with A431 [1] and in the assay with HeLa MZ [2] were -0.418 and -0.427, respectively. Further, the “whole-cell filipin (z-score)” value in the assay on A431 [3] was -0.443; with HeLa MZ [4], -0.285. Further, the “filipin (z-score)” value with A431 [5] was -0.457; in the assay on HeLa MZ [6] it was -0.6.

On to `CC(=O)Oc1cc(C(C)C)c(OCCN(C)C)cc1C` [Moxisylyte hydrochoride], for which the results for the “LBPA endosome anti-LBPA integrated intensity (z-score)” value in the assay with A431 [1] and in the assay with HeLa MZ [2] were -0.364 and -0.0871, respectively. Besides, the “whole-cell filipin (z-score)” value in the assay on A431 [3] was -0.91; with HeLa MZ [4], -1.03. Besides, the entries for the “filipin (z-score)” value in the assay on A431 [5] and in the assay with HeLa MZ [6] were -0.482 and -0.452, respectively.

With `C[N+]1(CCCCC[N+]2(C)CCCC2)CCCC1` [Pentolinium bitartrate], the results for the “LBPA endosome anti-LBPA integrated intensity (z-score)” value in the assay with A431 [1] and in the assay on HeLa MZ [2] were -0.453 and -0.278, respectively. The “whole-cell filipin (z-score)” value was -0.653 in the assay on A431 [3] and -0.161 in the assay with HeLa MZ [4]. Also, the “filipin (z-score)” value with A431 [5] is -0.437; with HeLa MZ [6], -0.405.

For the compound `CN(C)CCCSC(=N)N` [Dimaprit dihydrochloride], the “LBPA endosome anti-LBPA integrated intensity (z-score)” value with A431 [1] was -0.577; in the assay with HeLa MZ [2], -1.27. Besides, the “whole-cell filipin (z-score)” value was -0.259 in the assay with A431 [3] and -0.607 in the assay on HeLa MZ [4]. Also, the “filipin (z-score)” value was -0.452 in the assay with A431 [5] and -0.519 in the assay on HeLa MZ [6].

For `CN(C)CCCN1c2ccccc2CCc2ccccc21` [Imipramine hydrochloride], the “LBPA endosome anti-LBPA integrated intensity (z-score)” value is 0.746 in the assay on A431 [1] and 0.11 with HeLa MZ [2]. The “whole-cell filipin (z-score)” value in the assay with A431 [3] was 0.885; in the assay with HeLa MZ [4] it was -0.699. The “filipin (z-score)” value with A431 [5] is 1.08; with HeLa MZ [6], 0.828.

For the compound `CO[C@H]1C[C@H](O[C@H]2[C@H](C)[C@@H](O[C@@H]3O[C@H](C)C[C@H](N(C)C)[C@H]3OC(C)=O)[C@@H](C)C[C@@]3(CO3)C(=O)[C@H](C)[C@@H](OC(C)=O)[C@@H](C)[C@@H](C)OC(=O)[C@@H]2C)O[C@@H](C)[C@@H]1OC(C)=O` [Troleandomycin], the entries for the “LBPA endosome anti-LBPA integrated intensity (z-score)” value in the assay on A431 [1] and in the assay with HeLa MZ [2] were -0.105 and 0.938, respectively. The “whole-cell filipin (z-score)” value in the assay on A431 [3] is -0.701; in the assay with HeLa MZ [4], -0.492. The entries for the “filipin (z-score)” value with A431 [5] and in the assay on HeLa MZ [6] were -0.249 and -0.17, respectively.

As to `COc1ccccc1OCC(O)COC(N)=O` (configuration not stated) [Methocarbamol], the “LBPA endosome anti-LBPA integrated intensity (z-score)” value in the assay with A431 [1] was -0.567; in the assay with HeLa MZ [2], -0.641. In addition, the “whole-cell filipin (z-score)” value in the assay with A431 [3] was -0.741; with HeLa MZ [4], -0.777. Further, the “filipin (z-score)” value in the assay with A431 [5] is -0.492; in the assay with HeLa MZ [6], -0.501.

As to `CN1CC2c3ccccc3Oc3ccc(Cl)cc3C2C1` (configuration not stated) [Asenapine maleate], the “LBPA endosome anti-LBPA integrated intensity (z-score)” value with A431 [1] stood at 2.13; in the assay on HeLa MZ [2] it was 2. In addition, the “whole-cell filipin (z-score)” value with A431 [3] was 0.865; with HeLa MZ [4] it was -0.413. The “filipin (z-score)” value amounted to 1.3 in the assay on A431 [5] and 0.927 in the assay on HeLa MZ [6].
